{"source": "the supplement of paper PMC4466140", "binders": {"B1": {"name": "unnamed (peptide)", "chain": "PKRRAPPPVPKKPSS"}}}
{"biological_target": "AgAbp1", "assay": "SPOT peptide array binding signal intensity (averaged, normalized) (arbitrary units (background-subtracted, floor 0; scale differs between SH3 domains)); higher = stronger binding of the SH3 domain to the peptide", "how_it_was_run": "(§1)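 GST-SH3 fusions from four yeast species, purified on glutathione Sepharose, were incubated at 10 μg/ml overnight at 4°C on membranes of synthetic 15-mer peptides in which cysteines were replaced with serines. Binding signal is the normalized, background-subtracted spot intensity averaged over replicates, in domain-specific arbitrary units.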"}
{"binder": "B1", "SPOT peptide array binding signal intensity": 5860}
{"biological_target": "AgBbc1", "assay": "SPOT peptide array binding signal intensity (averaged, normalized) (arbitrary units (background-subtracted, floor 0; scale differs between SH3 domains)); higher = stronger binding of the SH3 domain to the peptide", "how_it_was_run": "as §1"}
{"binder": "B1", "SPOT peptide array binding signal intensity": 1440}
{"biological_target": "AgBem1-D1", "assay": "SPOT peptide array binding signal intensity (averaged, normalized) (arbitrary units (background-subtracted, floor 0; scale differs between SH3 domains)); higher = stronger binding of the SH3 domain to the peptide", "how_it_was_run": "as §1"}
{"binder": "B1", "SPOT peptide array binding signal intensity": 221}
{"biological_target": "AgBzz1-D1", "assay": "SPOT peptide array binding signal intensity (averaged, normalized) (arbitrary units (background-subtracted, floor 0; scale differs between SH3 domains)); higher = stronger binding of the SH3 domain to the peptide", "how_it_was_run": "as §1"}
{"binder": "B1", "SPOT peptide array binding signal intensity": 2030}
{"biological_target": "AgBzz1-D2", "assay": "SPOT peptide array binding signal intensity (averaged, normalized) (arbitrary units (background-subtracted, floor 0; scale differs between SH3 domains)); higher = stronger binding of the SH3 domain to the peptide", "how_it_was_run": "as §1"}
{"binder": "B1", "SPOT peptide array binding signal intensity": 987}
{"biological_target": "AgCyk3", "assay": "SPOT peptide array binding signal intensity (averaged, normalized) (arbitrary units (background-subtracted, floor 0; scale differs between SH3 domains)); higher = stronger binding of the SH3 domain to the peptide", "how_it_was_run": "as §1"}
{"binder": "B1", "SPOT peptide array binding signal intensity": 1}
{"biological_target": "AgFus1", "assay": "SPOT peptide array binding signal intensity (averaged, normalized) (arbitrary units (background-subtracted, floor 0; scale differs between SH3 domains)); higher = stronger binding of the SH3 domain to the peptide", "how_it_was_run": "as §1"}
{"binder": "B1", "SPOT peptide array binding signal intensity": 21.5}
{"biological_target": "AgHof1", "assay": "SPOT peptide array binding signal intensity (averaged, normalized) (arbitrary units (background-subtracted, floor 0; scale differs between SH3 domains)); higher = stronger binding of the SH3 domain to the peptide", "how_it_was_run": "as §1"}
{"binder": "B1", "SPOT peptide array binding signal intensity": 530}
{"biological_target": "AgHse1", "assay": "SPOT peptide array binding signal intensity (averaged, normalized) (arbitrary units (background-subtracted, floor 0; scale differs between SH3 domains)); higher = stronger binding of the SH3 domain to the peptide", "how_it_was_run": "as §1"}
{"binder": "B1", "SPOT peptide array binding signal intensity": 122}
{"biological_target": "AgLsb1", "assay": "SPOT peptide array binding signal intensity (averaged, normalized) (arbitrary units (background-subtracted, floor 0; scale differs between SH3 domains)); higher = stronger binding of the SH3 domain to the peptide", "how_it_was_run": "as §1"}
{"binder": "B1", "SPOT peptide array binding signal intensity": 784}
{"biological_target": "AgLsb4", "assay": "SPOT peptide array binding signal intensity (averaged, normalized) (arbitrary units (background-subtracted, floor 0; scale differs between SH3 domains)); higher = stronger binding of the SH3 domain to the peptide", "how_it_was_run": "as §1"}
{"binder": "B1", "SPOT peptide array binding signal intensity": 158}
{"biological_target": "AgMyo5", "assay": "SPOT peptide array binding signal intensity (averaged, normalized) (arbitrary units (background-subtracted, floor 0; scale differs between SH3 domains)); higher = stronger binding of the SH3 domain to the peptide", "how_it_was_run": "as §1"}
{"binder": "B1", "SPOT peptide array binding signal intensity": 73.5}
{"biological_target": "AgNbp2", "assay": "SPOT peptide array binding signal intensity (averaged, normalized) (arbitrary units (background-subtracted, floor 0; scale differs between SH3 domains)); higher = stronger binding of the SH3 domain to the peptide", "how_it_was_run": "as §1"}
{"binder": "B1", "SPOT peptide array binding signal intensity": 5620}
{"biological_target": "AgRvs167", "assay": "SPOT peptide array binding signal intensity (averaged, normalized) (arbitrary units (background-subtracted, floor 0; scale differs between SH3 domains)); higher = stronger binding of the SH3 domain to the peptide", "how_it_was_run": "as §1"}
{"binder": "B1", "SPOT peptide array binding signal intensity": 100}
{"biological_target": "AgSho1", "assay": "SPOT peptide array binding signal intensity (averaged, normalized) (arbitrary units (background-subtracted, floor 0; scale differs between SH3 domains)); higher = stronger binding of the SH3 domain to the peptide", "how_it_was_run": "as §1"}
{"binder": "B1", "SPOT peptide array binding signal intensity": 479}
{"biological_target": "AgSla1-D1-D2", "assay": "SPOT peptide array binding signal intensity (averaged, normalized) (arbitrary units (background-subtracted, floor 0; scale differs between SH3 domains)); higher = stronger binding of the SH3 domain to the peptide", "how_it_was_run": "as §1"}
{"binder": "B1", "SPOT peptide array binding signal intensity": 96}
{"biological_target": "AgSla1-D3", "assay": "SPOT peptide array binding signal intensity (averaged, normalized) (arbitrary units (background-subtracted, floor 0; scale differs between SH3 domains)); higher = stronger binding of the SH3 domain to the peptide", "how_it_was_run": "as §1"}
{"binder": "B1", "SPOT peptide array binding signal intensity": 856}
{"biological_target": "CaAbp1-D1", "assay": "SPOT peptide array binding signal intensity (averaged, normalized) (arbitrary units (background-subtracted, floor 0; scale differs between SH3 domains)); higher = stronger binding of the SH3 domain to the peptide", "how_it_was_run": "as §1"}
{"binder": "B1", "SPOT peptide array binding signal intensity": 2910}
{"biological_target": "CaAbp1-D2", "assay": "SPOT peptide array binding signal intensity (averaged, normalized) (arbitrary units (background-subtracted, floor 0; scale differs between SH3 domains)); higher = stronger binding of the SH3 domain to the peptide", "how_it_was_run": "as §1"}
{"binder": "B1", "SPOT peptide array binding signal intensity": 5120}
{"biological_target": "CaBbc1", "assay": "SPOT peptide array binding signal intensity (averaged, normalized) (arbitrary units (background-subtracted, floor 0; scale differs between SH3 domains)); higher = stronger binding of the SH3 domain to the peptide", "how_it_was_run": "as §1"}
{"binder": "B1", "SPOT peptide array binding signal intensity": 1940}
{"biological_target": "CaBem1-D1", "assay": "SPOT peptide array binding signal intensity (averaged, normalized) (arbitrary units (background-subtracted, floor 0; scale differs between SH3 domains)); higher = stronger binding of the SH3 domain to the peptide", "how_it_was_run": "as §1"}
{"binder": "B1", "SPOT peptide array binding signal intensity": 110}
{"biological_target": "CaBzz1-D1", "assay": "SPOT peptide array binding signal intensity (averaged, normalized) (arbitrary units (background-subtracted, floor 0; scale differs between SH3 domains)); higher = stronger binding of the SH3 domain to the peptide", "how_it_was_run": "as §1"}
{"binder": "B1", "SPOT peptide array binding signal intensity": 6700}
{"biological_target": "CaBzz1-D2", "assay": "SPOT peptide array binding signal intensity (averaged, normalized) (arbitrary units (background-subtracted, floor 0; scale differs between SH3 domains)); higher = stronger binding of the SH3 domain to the peptide", "how_it_was_run": "as §1"}
{"binder": "B1", "SPOT peptide array binding signal intensity": 5750}
{"biological_target": "CaCyk3", "assay": "SPOT peptide array binding signal intensity (averaged, normalized) (arbitrary units (background-subtracted, floor 0; scale differs between SH3 domains)); higher = stronger binding of the SH3 domain to the peptide", "how_it_was_run": "as §1"}
{"binder": "B1", "SPOT peptide array binding signal intensity": 142}
{"biological_target": "CaFus1", "assay": "SPOT peptide array binding signal intensity (averaged, normalized) (arbitrary units (background-subtracted, floor 0; scale differs between SH3 domains)); higher = stronger binding of the SH3 domain to the peptide", "how_it_was_run": "as §1"}
{"binder": "B1", "SPOT peptide array binding signal intensity": 188}
{"biological_target": "CaHof1", "assay": "SPOT peptide array binding signal intensity (averaged, normalized) (arbitrary units (background-subtracted, floor 0; scale differs between SH3 domains)); higher = stronger binding of the SH3 domain to the peptide", "how_it_was_run": "as §1"}
{"binder": "B1", "SPOT peptide array binding signal intensity": 0.5}
{"biological_target": "CaHse1", "assay": "SPOT peptide array binding signal intensity (averaged, normalized) (arbitrary units (background-subtracted, floor 0; scale differs between SH3 domains)); higher = stronger binding of the SH3 domain to the peptide", "how_it_was_run": "as §1"}
{"binder": "B1", "SPOT peptide array binding signal intensity": 788}
{"biological_target": "CaLsb1", "assay": "SPOT peptide array binding signal intensity (averaged, normalized) (arbitrary units (background-subtracted, floor 0; scale differs between SH3 domains)); higher = stronger binding of the SH3 domain to the peptide", "how_it_was_run": "as §1"}
{"binder": "B1", "SPOT peptide array binding signal intensity": 0.5}
{"biological_target": "CaLsb4", "assay": "SPOT peptide array binding signal intensity (averaged, normalized) (arbitrary units (background-subtracted, floor 0; scale differs between SH3 domains)); higher = stronger binding of the SH3 domain to the peptide", "how_it_was_run": "as §1"}
{"binder": "B1", "SPOT peptide array binding signal intensity": 2470}
{"biological_target": "CaMyo5", "assay": "SPOT peptide array binding signal intensity (averaged, normalized) (arbitrary units (background-subtracted, floor 0; scale differs between SH3 domains)); higher = stronger binding of the SH3 domain to the peptide", "how_it_was_run": "as §1"}
{"binder": "B1", "SPOT peptide array binding signal intensity": 2}
